Rows were chosen to be rich in hits. Some 2.6% of all compounds tested hit in one or more screens of this group.
eIF4H FP inh – human eIF4H binding inhibitors, primary screen, translation initiation inhibitor project, biochemical, uHTS, fluorescence polarization; eIF4H fluorescence polarization binding assay; Eukaryotic translation initiation factor 4H (Homo sapiens), Q15056; 0.94% of 290,000 active; inhibition, % at 35 µM; AID 2012, 2009;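 note: calls also rest on retests at 20 µM and on dose response follow-up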
PHOSPHO1 block – PubChem AID 1565 | Phosphoethanolamine/phosphocholine phosphatase (Homo sapiens), Q8TCT1 | recombinant PHOSPHO1, absorbance phosphatase assay | 1.1% of 290,000 active | inhibition, % at 13.3 µM; in the data active = inhibition above about 60%
Target sequence (Q8TCT1 whole entry, looked up): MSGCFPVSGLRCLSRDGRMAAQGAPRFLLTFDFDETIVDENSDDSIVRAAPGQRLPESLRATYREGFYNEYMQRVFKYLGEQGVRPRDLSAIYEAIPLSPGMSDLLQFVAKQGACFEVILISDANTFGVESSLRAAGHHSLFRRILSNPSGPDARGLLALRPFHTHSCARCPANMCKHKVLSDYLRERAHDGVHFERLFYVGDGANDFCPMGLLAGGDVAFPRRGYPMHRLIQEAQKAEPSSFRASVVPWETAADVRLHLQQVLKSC
PABP1 MLLE inh – inhibitors of PABP1 MLLE–PAM2 peptide binding, primary screen, biochemical, fluorescence polarization, FITC-PAM2, GST-MLLE | Polyadenylate-binding protein 1 (Homo sapiens), P11940 | inhibition, % at 20 µM | 0.36% of 360,000 active | AID 588489, 2011; in the data active = inhibition above about 35%, passing the limit was not always enough;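 note: plate controls were DMSO wells with GST-MLLE for no effect and wells lacking GST-MLLE protein for full effect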
PABP polyA inh – PABP poly(A) RNA binding inhibitors, primary screen, biochemical, fluorescence polarization, uHTS | inhibition, % at 35 µM | 1% of 290,000 active | AID 2014, 2009;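 note: calls also rest on retests at 20 µM and on dose response follow-up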
CRFBP-R2 block – antagonists of CRF-BP/CRF-R2 complex, primary screen, cell-based, HEK293, calcium dye fluorescence, uHTS | CRF-induced calcium fluorescence | inhibition, % at 11.8 µM | 0.59% of 350,000 active | AID 588475, 2011;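 active = inhibition of the ligand-induced calcium signal above about 50% at the single tested concentration, limit read from the data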
Numbers without * were called inactive; ? = inconclusive; . = not tested or not shown; + = active, no number; ! = a repeat was not active. Unless noted, the rule behind the calls is not given here.

SMILES	eIF4H FP inh	PHOSPHO1 block	PABP1 MLLE inh	PABP polyA inh	CRFBP-R2 block
C[C@@H]1CN([C@H](C)CO)C(=O)CCCn2cc(nn2)CO[C@H]1CN(C)S(=O)(=O)c1cccc(F)c1	.	.	13.8	.	-0.7
CNC(=O)COC(=O)c1ccccc1C(=O)c1ccc(Cl)c([N+](=O)[O-])c1	-3.4	27.7	-25.5	4.4	44.1
CCOc1cc([C@@H]2C[C@H]3CN(c4ccccc4)C(=O)[C@]34CCCN24)ccc1OC	57.3*	31.1	-29.6	0.4	-1.9
CC(=O)N1CCN(C(=O)c2cc(C)nc3ccccc23)CC1	-1.3	60.0*	9.1	-5.2	-11.1
COc1ccc(Nc2nc(-c3cccs3)cs2)c(OC)c1	-0.8	79.9*	-19.0	6.6	-12.7
CN1CCC(N(C)C(=O)c2sc3cc(F)ccc3c2Cl)CC1	0.9	23.3	17.6	-14.8	-42.5
COC(=O)c1ccc(=O)n(Cc2ccco2)c1	15.3	6.7	7.8	-11.0	13.4
CC1CCN(CC(=O)Nc2sc3c(c2C#N)CCC3)CC1	49.9*	11.6	-3.5	60.5	0.1
Cc1nc2ccccc2n1CCOc1ccc([N+](=O)[O-])cc1	-2.2	36.3	-12.2	3.9	95.6*
COc1ccc(-n2c(COc3cccc(C)c3)n[nH]c2=S)cc1	-3.3	-110.6	-27.3	-6.0	-4.2
Cc1c(CN(C)C(=O)C2CCC(=O)N(Cc3ccccc3F)C2)[nH]c2ccccc12 (stereo not drawn)	.	.	-6.9	.	-0.7
Cc1cc(C)cc(NC(=O)Cn2nnc(C(=O)NCc3ccc(F)cc3)c2N)c1	4.3	52.8	-7.1	6.9	75.8*
Oc1ccc(C(c2nnnn2C2CCCC2)N2CCc3ccccc3C2)cc1 (stereo not drawn)	1.9	84.4*	12.2	8.9	15.3
CCc1cc2c(SCC(=O)N(CC)c3c(N)n(Cc4ccccc4)c(=O)[nH]c3=O)ncnc2s1	4.0	68.1*	-15.2	-0.6	0.3
CCOC(=O)[C@@H]1[C@H]2COc3ccc(Br)cc3[C@H]2N2C(=O)N(c3cccc(Cl)c3)C(=O)[C@]12C	2.7	-18.6	-2.8	2.3	0.3
C=CCOC(=O)C(C#N)c1nc2ccccc2nc1N1CCN(c2ccccc2OCC)CC1 (stereo not drawn)	14.6	-11.2	15.6	-5.7	52.7*
CCC(CC)C(=O)NCc1ccc2c(c1)cc(C)n2C	1.9	52.4	21.5	7.5	8.2
O=C(NCc1ccc(Cl)cc1)c1ncn[nH]1	95.6	72.9*	-2.2	-8.6	14.4
CN1CCc2nc3sc(C(=O)C45CC6CC(CC(C6)C4)C5)c(N)c3cc2C1	67.2	80.8*	-16.2	42.5	7.2
C=CCNC(=S)NNC(=O)c1cccn(Cc2ccc(Cl)cc2)c1=O	10.7	-20.6	-61.3	5.3	-7.4
Cc1csc(N/N=C/c2ccc(O)c([N+](=O)[O-])c2)n1	68.1*	93.2*	-27.0	23.0*	15.8
Cc1nn(S(=O)(=O)c2ccc(Cl)cc2)c(C)c1Sc1ccc([N+](=O)[O-])cc1	-7.5	-3.3	14.4	67.6	30.3
CC1=C(C#N)C(=O)OC(C)(C)C1	121.5*	-0.6	86.8	115.5*	-24.2
O=C(CN1C(=O)S/C(=C\c2ccc(-c3cc(C(=O)O)ccc3Cl)o2)C1=O)Nc1ccc2c(c1)OCO2	67.7*	7.5	6.0	38.1*	.
Fc1cccc(Cc2c(-c3ccc(Cl)cc3)nc3ccc(Br)cn23)c1	.	.	-5.0	.	.
SMILES	eIF4H FP inh	PHOSPHO1 block	PABP1 MLLE inh	PABP polyA inh	CRFBP-R2 block
O=C(CCN1C(=O)/C(=C/c2ccccc2)SC1=S)NC1CCS(=O)(=O)C1 (stereo not drawn)	0.3	34.4	17.5	3.8	7.9
CCc1nnc(NC(=O)CSc2ccc(-c3nc4ccc(C)cc4[nH]3)cn2)s1	3.3	-13.9	-5.9	17.5	31.7
Cc1ccc2cccnc2c1NC(=S)NC(=O)c1ccccc1	7.5	69.2*	20.0	-8.2	-4.3
O=C(CC[C@H]1O[C@@H](n2ccc(=O)[nH]c2=O)[C@H](O)[C@@H]1O)N[C@@H](Cc1ccccc1)C(=O)NCC1CCCCC1	.	.	-0.4	.	.
CNc1nc2[nH]c(=O)c3c(c2s1)OC(N)=C(C#N)C3c1ccccc1 (stereo not drawn)	?	-9.3	-36.4	-2.3	-36.0
COCCn1c(SCC(=O)c2ccc3c(c2)OCCO3)nnc1C(C)C	-8.5	-3.9	8.6	-10.3	-2.0
NC(=O)c1[nH]cnc1N=NN(CCO)Cc1ccccc1	.	.	8.1	.	6.1
Cc1ccc(S(=O)(=O)CCSc2cccc(C(=O)Nc3ccccc3C(=O)O)c2)cc1	1.2	-12.5	35.7*	-1.1	3.4
Cc1ccc(CCCOC(=O)C[N+]2(C)CCOCC2)cc1	-9.7	89.4*	-121.4	49.1	-2.2
CC(=O)Nc1ccc(OCC(O)CN2CCN(c3ccc(F)cc3)CC2)cc1 (stereo not drawn)	-7.5	14.9	8.7	0.7	-1.1
CSc1cccc(NC(=O)COC(=O)c2ccccn2)c1	.	.	0.5	.	-3.4
Nc1ncnc2c1ncn2[C@@H]1O[C@H](C(=O)N[C@H]2c3ccccc3C[C@H]2O)[C@@H](O)[C@H]1O	.	.	-0.8	.	.
C=CCOc1ccc(C=NNc2ccc(S(=O)(=O)Nc3ccccc3C(=O)O)cc2[N+](=O)[O-])cc1OC	.	.	6.3	.	66.8*
Cc1sc(-n2c(C)ccc2C)c(C#N)c1C	3.1	95.3*	31.5	8.2	16.2
COc1ccc(Cl)cc1CN1CCN(c2nc(C)cc(C)c2C#N)CC1	45.9*	10.5	2.0	73.2*	4.8
CCCNc1nc2ccccc2c(=O)[nH]1	-3.5	16.5	11.6	6.9	7.2
C[N+](C)(C)CCCN1C(=O)CCCC1=O	4.4	9.4	-136.9	43.2	-2.2
COc1ccccc1-n1c(SC(C)C(=O)NCC2CCCO2)nc2cc(Cl)ccc2c1=O (stereo not drawn)	.	.	-8.5	.	6.4
c1coc(-c2ccnc3nc(-n4cccc4)nn23)c1	93.9*	8.1	-5.7	+	-24.5
O=C1COc2ccc(C(=O)CSc3nnc(-c4cccs4)n3Cc3ccccc3)cc2N1	-1.1	73.8*	-117.9	-13.6	-8.2
O=C(O)c1cc(-c2ccco2)nc2ccc(Br)cc12	87.0*	6.3	23.9	92.8*!	-10.9
Cc1ccc(-c2nn(-c3ccccc3)cc2/C=C/C(=O)O)o1	-6.4	32.1	27.4	23.0	23.5
COc1ccc2c(c1)C(c1ccc([N+](=O)[O-])cc1)=NNC(c1ccco1)=N2	0.4	15.3	13.2	-0.3	31.6
Cc1oc(/N=C/c2ccc(Cl)cc2)c(C#N)c1C	53.2*	-5.4	-1.7	68.4*	-9.8
O=C(CSc1nccc(=O)[nH]1)N1CCCc2ccccc21	-6.3	-14.0	38.1*	-1.9	4.0
CCN(CC(=O)NCc1ccc(Cl)cc1)C(=O)CNS(=O)(=O)c1ccc(NC(C)=O)cc1	4.3	25.0	40.9*	4.8	5.7
O=C(CSc1nc(O)cc(=O)n1-c1ccccc1)Nc1ccc2c3c(cccc13)CC2	71.3*	-3.4	11.5	69.3*	-4.6
CCOC(=O)CSc1nc2ccsc2c(=O)[nH]1	86.4	5.5	-10.7	57.8*	22.4
CN(C)c1ccc(CNC(=O)C2(C)Cc3c(-c4cccc(C(N)=O)c4)ccnc3O2)cc1 (stereo not drawn)	.	.	6.8	.	.
CCOC(=O)C1(C)CCCN(C(=O)c2cccc(OC(F)(F)F)c2)C1 (stereo not drawn)	.	.	-0.3	.	.

Bioassay records deposited in PubChem by Sanford-Burnham Center for Chemical Genomics.
